Assay [1] in a line: galactose survival enhancers in mitochondrial complex I cybrids – cell-based, galactose medium, ATP luminescence, primary screen (AID 1645843;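 active means z-score of at least 1.8 in each of two replicates, scored against plate mean and spread of sample wells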;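 further: positive z means more ATP and so rescue of galactose-driven cybrid death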). The note with it: complex I mutant cybrid cells, 72 h, stronger effect = higher value.
Assay [2] relates to F380Y. As to the kind of experiment: BK channel mutant inhibitors and activators – cell-based, U2OS BacMam, thallium flux, beta subunits, selectivity assay, profiling panel (AID 1259406).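 Further: initial slope of Thallos dye fluorescence rise after thallium is added; log ratio against the mean of 0.3% DMSO vehicle wells on the same plate.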 To be noted: U2OS BacMam BK variants, at 30 µM.
Assay [3] has as its system F380Y/beta1. The description is as above. To be noted: U2OS BacMam BK variants, at 30 µM.
Assay [4] addresses NAD(+) hydrolase SARM1 (Homo sapiens) (UniProt Q6SZW1). As to the kind of experiment: blocking NAD cleavage by SARM1 SAM-TIR – cell lysate, NAD-Glo luminescence (AID 1508614;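 active means compound whose remaining NAD level is above about 45 nM, limit read from the data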). To be noted: SAM-TIR HEK293T lysate NADase, at 1 µM, stronger effect = higher value.
A short description of assay [5]: growth inhibition, single agent or in combination, cell-based, chromothripsis tumors, cisplatin or BGB combos (AID 1671449; in the data active means inhibition above about 80%;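 further: cells exposed for 96 hours; 0% = vehicle DMSO and 100% = killing by high DMSO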). To be noted: LFS_MB_P medulloblastoma cells.
Assay [6] is described as follows: growth inhibition, single agent and combos, cell-based, chromothripsis tumors, cisplatin or BGB combos (AID 1671450; in the data active means inhibition above about 80%;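 further: cells exposed to compound for four days; 0% = vehicle DMSO and 100% = cell killing by high DMSO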). The note with it: HDN33 neuroblastoma cells, stronger effect = higher value.
A short description of assay [7]: growth inhibition, single agents and combos, ICB984, cell-based, cisplatin or BGB combos, synergistic combos for chromothripsis tumors (AID 1671451; call rule not given here;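 further: cells exposed for 96 hours before readout; 0% = vehicle DMSO and 100% = killing by high DMSO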). The note with it: ICB984 medulloblastoma cells, drug combinations, stronger effect = higher value.
Assay [8] is described as follows: growth inhibition, single agents and combos, LFS_MB_1R, cell-based, cisplatin or BGB combos, synergistic combos for chromothripsis tumors (AID 1671452; in the data active means inhibition above about 80%;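 further: cells exposed for 96 hours before readout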). To be noted: LFS_MB_1R medulloblastoma cells, stronger effect = higher value.
Assay [9] in a line: growth inhibition, single agents and combos, HTB85, cell-based, BGB or cisplatin IC20 combos, synergistic combos for chromothripsis tumors (AID 1671453; in the data active means inhibition above about 80%;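 further: cells exposed for 96 hours before readout; 0% = vehicle DMSO and 100% = high DMSO killing control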). The note with it: HTB85 osteosarcoma cells, drug combinations, stronger effect = higher value.
Assay [10] is described as follows: growth inhibition, single agents and combos, CRL2098, cell-based, BGB or cisplatin IC20 combos, synergistic combos for chromothripsis tumors (AID 1671454; in the data active means inhibition above about 80%;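 further: cells exposed for 96 h before readout; 0% = vehicle DMSO and 100% = killing by high DMSO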). The note with it: CRL2098 osteosarcoma cells, drug combinations, stronger effect = higher value.
The nature of assay [11]: growth inhibition, single agents and combos, HD-MB03, cell-based, BGB or cisplatin IC20 combos, synergistic combos for chromothripsis tumors (AID 1671455; in the data active means inhibition above about 83%;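 further: 0% = vehicle DMSO and 100% = high DMSO as cytotoxic control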). To be noted: HD-MB03 medulloblastoma cells, stronger effect = higher value.
Assay [12] can be described thus: growth inhibition, single agents and combos, UWB1.289, cell-based, BGB or cisplatin combos, synergistic combos for chromothripsis tumors (AID 1671456; in the data active means inhibition above about 80%;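 further: cells exposed to compound for four days; 0% = vehicle DMSO and 100% = killing by high DMSO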). The note with it: UWB1.289 ovarian carcinoma cells, stronger effect = higher value.
Assay [13] can be described thus: growth inhibition, single agents and combos, LFS_MB_2R, cell-based, cisplatin combos, synergistic combos for chromothripsis tumors (AID 1671457; in the data active means inhibition above about 80%;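 further: cells exposed to compound for four days before readout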). The note with it: LFS_MB_2R medulloblastoma cells, stronger effect = higher value.
The nature of assay [14]: growth inhibition, MDA-MB-436, cell-based, BGB or cisplatin combos, synergistic combos for chromothripsis tumors (AID 1671458; call rule not given here;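 further: cells exposed for 96 hours; 0% = vehicle DMSO and 100% = killing by high DMSO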). To be noted: MDA-MB-436 breast carcinoma growth inhibition, drug combinations, stronger effect = higher value.
Assay [15] can be described thus: UWB1.289_BRCA1 ovarian cancer growth, cell-based, BGB or cisplatin combinations (AID 1671459; in the data active means inhibition above about 80%). The note with it: UWB1.289 BRCA1 ovarian carcinoma, drug combinations, stronger effect = higher value.
The nature of assay [16]: drug combination toxicity in non-malignant astrocytes – cell-based, BGB or cisplatin IC20 combos, cytotoxicity control for chromothriptic childhood tumor combination screen (AID 1671460; in the data active means inhibition above about 80%;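 further: cells exposed to compounds for 96 hours before viability readout; 0% = vehicle and 100% = killing control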). To be noted: Human astrocytes, viability inhibition, drug combinations, at 0.5 µM, stronger effect = higher value.
Assay [17] in a line: BT084 cell growth, single and combined drugs, ICGC_MB145, cisplatin and BGB IC40 combos (AID 1671461; in the data active means inhibition above about 80%;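 further: cells exposed to drugs for 96 hours; 0% = vehicle DMSO and 100% = high DMSO full killing control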). To be noted: BT084 medulloblastoma cells, drug combinations, stronger effect = higher value.
The nature of assay [18]: RCMB18 cell growth, single agent and combined, cisplatin and BGB IC40 combos (AID 1671462; in the data active means inhibition above about 80%;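 further: cells exposed to compound for four days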). To be noted: RCMB18 medulloblastoma cells, stronger effect = higher value.
A short description of assay [19]: CRL1545 cell growth, single agent and combined, cisplatin and BGB IC20 combos (AID 1671464; in the data active means inhibition above about 80%;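 further: cells exposed to compound for 96 hours before readout; 0% = vehicle DMSO and 100% = high DMSO killing control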). The note with it: CRL1545 osteosarcoma cells, stronger effect = higher value.
Where [20] appears, read: measured here: combination with BGB IC40, at 0.05 µM.
Where [21] appears, read: measured here: with BGB IC20 combination, at 0.5 µM.
[22] abbreviates: measured here: with cisplatin IC20 combination, at 0.5 µM.
[23] abbreviates: measured here: combination with cisplatin, at 0.5 µM.
The mark [24] stands for this setting: measured here: combination with cisplatin, at 5 µM.

From PubChem BioAssay come the findings set out here.

Each structure is given as a SMILES string. Where “and” joins values, the source holds several entries; their conditions need not be identical. Identical values can stand only once. Calls of active or inactive are those of the source.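 How the source made its calls, unless noted: active means thallium flux through the channel raised or lowered by more than 3 SD from vehicle-only wells, actives on both sides; inactive means the rest.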

Sequence of NAD(+) hydrolase SARM1 (Homo sapiens) (Q6SZW1 whole entry, looked up): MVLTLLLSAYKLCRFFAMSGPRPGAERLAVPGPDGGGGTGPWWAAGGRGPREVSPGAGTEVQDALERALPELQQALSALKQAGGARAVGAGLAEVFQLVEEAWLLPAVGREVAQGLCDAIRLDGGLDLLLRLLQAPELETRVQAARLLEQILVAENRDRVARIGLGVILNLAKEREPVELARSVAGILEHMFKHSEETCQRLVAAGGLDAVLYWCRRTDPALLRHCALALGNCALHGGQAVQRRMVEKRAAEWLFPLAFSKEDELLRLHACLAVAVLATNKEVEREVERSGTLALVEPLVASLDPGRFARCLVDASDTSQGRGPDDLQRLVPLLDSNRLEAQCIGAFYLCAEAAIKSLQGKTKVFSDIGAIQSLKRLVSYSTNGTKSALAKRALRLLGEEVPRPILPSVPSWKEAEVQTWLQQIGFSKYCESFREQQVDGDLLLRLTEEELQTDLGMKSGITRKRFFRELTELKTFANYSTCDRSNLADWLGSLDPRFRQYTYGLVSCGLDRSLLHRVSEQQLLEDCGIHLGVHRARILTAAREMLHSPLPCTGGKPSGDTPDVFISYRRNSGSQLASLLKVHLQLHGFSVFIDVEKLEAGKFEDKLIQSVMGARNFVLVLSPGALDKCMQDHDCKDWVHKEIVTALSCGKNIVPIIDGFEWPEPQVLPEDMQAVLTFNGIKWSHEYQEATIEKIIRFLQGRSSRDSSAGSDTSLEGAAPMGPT

As for `COC(=O)CCc1ccc(OCC(O)CNC(C)C)cc1` (stereo not given), the z-score in assay [1] is 0.52 (inactive) and 0.07 (inactive). In addition, the log fold change Tl+ flux in [2] was -0.0174 (inactive); in assay [3] it was 0.0192 (inactive).
For `O=c1[nH]cnc2c1ncn2[C@H]1CC[C@@H](CO)O1`, the z-score in assay [1] was 0.385 (inactive). Also, the log fold change Tl+ flux in [2] is -0.00984 (inactive); in assay [3], -0.0163 (inactive).
Turning to `C[C@@H]1CN(CCCn2c3ccccc3c3ccccc32)C[C@H](C)N1`, the z-score in assay [1] is -0.695 (inactive). The log fold change Tl+ flux is 0.145 (active) in assay [2] and 0.208 (active) in [3].
On to `NC1CCN(c2nc3c(cc2F)c(=O)c(C(=O)O)cn3-c2ccc(F)cc2F)C1` (stereo not given), for which, in assay [1], the z-score was 0.62 (inactive) and -0.04 (inactive). The log fold change Tl+ flux is -0.0112 (inactive) in [2] and 0.0192 (inactive) in assay [3].
For the compound `CCN1CCC[C@H]1CNC(=O)c1cc(S(N)(=O)=O)ccc1OC`, in assay [1], the z-score is 0.65 (inactive) and 0.075 (inactive) and 0.505 (inactive). For the same compound, the figures for the log fold change Tl+ flux in assay [2] and in [3] were -0.0719 (inactive) and 0.000794 (inactive), respectively.
As to `NCC1CCC(C(=O)Oc2ccc(CCC(=O)O)cc2)CC1` (stereo not given), the z-score in assay [1] was 0.62 (inactive). Besides, the log fold change Tl+ flux in assay [2] is -0.0268 (inactive); in [3], -0.0246 (inactive).
For orientation: inhibition means the change of the read-out against control, counted positive when it falls. `C[C@H]1COc2c(C3(N)CC3)c(F)cc3c(=O)c(C(=O)O)cn1c23`: in [4], the remaining NAD was 10 nM (inactive). Moreover, the z-score in assay [1] is 0.735 (inactive). The inhibition in assay [5] (at 0.5 µM, stronger effect = higher value) was -4.46% (inactive); in assay [5] (measured here: combination with BGB IC20, at 0.005 µM) it was -13%; in assay [5] (measured here: combination with BGB IC40, at 0.005 µM) it was -17.8%; in assay [5] (setting [20]), -33.8%; in assay [5] (measured here: combination with cisplatin, at 0.5 µM, stronger effect = higher value), -7.85%; in assay [5] (measured here: combination with cisplatin, at 5 µM, stronger effect = higher value) it was -33.3%. Also, the inhibition in assay [6] (BGB combo, at 5 µM) is -18.1%; in assay [6] (at 0.5 µM), -10.4% (inactive); in assay [6] (cisplatin combo, at 5 µM) it was -7.06%; in assay [6] (setting [21]), -22.3%; in [6] (setting [22]), -3.47%; in [6] (single agent, at 5 µM) it was -13.5%. Further, the inhibition in assay [7] (BGB IC20 combo, at 0.005 µM) is -21.1%; in [7] (BGB IC40 combo, at 0.005 µM), 4.03%; in [7] (BGB IC40 combo, at 0.05 µM) it was -27.4%; in assay [7] (at 0.5 µM) it was -17.9% (inactive); in assay [7] (cisplatin combo, at 0.05 µM) it was -30.9%; in assay [7] (cisplatin combo, at 0.5 µM), -13.3%. Also, the inhibition was -41.9% in assay [7] (cisplatin combo, at 5 µM); -29.9% in [7] (measured here: 5 uM single agent, at 5 µM); -26.1% (inactive) in assay [8] (at 0.5 µM); -41.4% in assay [8] (setting [20]); -26.2% in [8] (setting [23]); -29.7% in assay [8] (setting [24]). The inhibition in assay [9] (at 0.5 µM) is -9.68% (inactive); in assay [9] (measured here: with BGB IC20, at 0.5 µM) it was -30.1%; in assay [9] (measured here: with BGB IC20, at 5 µM), -48.1%; in [9] (measured here: with cisplatin IC20, at 0.5 µM) it was -17.4%; in [9] (measured here: with cisplatin IC20, at 5 µM), -41%; in assay [9] (single agent, at 5 µM), 3.14%. Also, the inhibition is -44.1% (inactive) in assay [10] (at 0.5 µM); -27.6% in assay [10] (measured here: combination with BGB at IC20, at 0.5 µM); -41.6% in assay [10] (measured here: combination with cisplatin at IC20, at 0.5 µM); -8.87% (inactive) in assay [11] (at 0.5 µM); -6% in assay [11] (measured here: combo with BGB at IC20, at 0.5 µM); -11.8% in [11] (measured here: combo with cisplatin at IC20, at 0.5 µM). Also, the inhibition was 2.11% (inactive) in assay [12] (at 0.5 µM); -7.87% in assay [12] (measured here: inhibition with BGB combination, at 0.05 µM); -10.7% in assay [12] (measured here: inhibition with cisplatin combination, at 0.05 µM); -20.7% (inactive) in assay [13] (at 0.5 µM); -28.1% in assay [13] (setting [23]); -123% in assay [13] (setting [24]). Besides, the inhibition was -24.5% (inactive) in assay [14] (at 0.5 µM); -30.5% in assay [14] (measured here: BGB combination, at 0.5 µM); -26.3% in assay [14] (measured here: BGB combination, at 5 µM); -33.6% in assay [14] (measured here: cisplatin combination, at 0.5 µM); 0.273% in assay [14] (measured here: cisplatin combination, at 5 µM); -9.44% in assay [15] (BGB combination, concentration series, at 5 µM). The inhibition was -1.55% (inactive) in [15] (at 0.5 µM); -1.09% in [15] (cisplatin combination, concentration series, at 5 µM); 5.46% (inactive) in assay [16]; 4.83% in assay [16] (measured here: combo with BGB IC20); -0.547% in [16] (measured here: combo with cisplatin IC20); -36.3% (inactive) in [17] (at 0.5 µM). Also, the inhibition in assay [17] (cisplatin combination, at 0.5 µM) is -17.3%; in assay [17] (cisplatin combination, at 5 µM), -31.8%; in [17] (measured here: BGB IC40 combination 0.05 uM, at 0.05 µM), 22.3%; in assay [17] (single agent, at 5 µM), -28.3%; in [18] (at 0.5 µM), -18.8% (inactive); in assay [18] (cisplatin combo, at 5 µM), -20.9%. The inhibition in assay [18] (measured here: BGB IC40 combination, at 0.05 µM) is -11.8%; in assay [18] (setting [23]) it was -24.3%; in assay [18] (single agent, at 5 µM) it was -38.1%; in assay [19] (at 0.5 µM), 9.56% (inactive); in assay [19] (setting [21]) it was -3.27%; in assay [19] (setting [22]) it was 14.1%. The inhibition is -13.5% in assay [19] (single agent, at 0.05 µM) and 10.7% in assay [19] (single agent, at 5 µM). For the same compound, the log fold change Tl+ flux in [2] was -0.0868 (inactive); in [3], 0.0568 (inactive).
